From PubChem BioAssay
The list is not random: actives were taken first. Their share in the collection is about 19%.
TGFb inhibitor – inhibitors of TGF-b signaling. 1.2% of 410,000 active. HepG2 CAGA-GFP TGF-b/SMAD3 reporter, GFP fluorescence, 18 h; TGF-beta stimulated, 500 pg/mL final. Potency, µM (titrated, usually from 46.1 µM), without a hit: at the highest dose activity, negative = inhibition, most hits filed as inhibitors. AID 588855; note: potency is the fitted concentration of half-maximal effect; % is set by controls: 0 for no effect and ±100 for the full control effect; nearly all actives have a fitted effect of over 65% in size
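TGF-beta reporter screen: HEPG2 CAGA-GFP, 1% FBS, 500 pg/mL TGF-beta final, 18 h; per-cell GFP summed per well; curves fitted and categorized by class.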
HepG2 tox – HepG2 cytotoxicity, counter-screen for TGF-b inhibitors; HepG2 CAGA-GFP viability, ATP luminescence, 18 h; Potency, µM (titrated, usually from 46.1 µM), for inactives: top-dose activity change, negative = cytotoxicity, hits mostly cytotoxic; 0.76% of 410,000 active; note: potency is the fitted concentration of half-maximal effect
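CellTiter-Glo luminescence gave cytotoxicity after 18 hours at 37 degrees C. The cells were HepG2 CAGA-GFP in 1% FBS DMEM, stimulated with 500 pg/mL TGF-beta after compound addition. %Activity was normalised to no-cell wells (complete cell-killing) and DMSO (no toxicity), and curves were fitted and classified.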
TDP1 cell noCPT – qHTS for Inhibitors of human tyrosyl-DNA phosphodiesterase 1 (TDP1): qHTS in cells in absence of CPT | DT40 Tdp1-/- hTDP1 cells, no CPT, ATP luminescence, 48 h | Potency, µM (doses to about 46.2 µM), inactives show at the highest dose activity change, negative = growth inhibition, hits mostly inhibitors | 15% of 420,000 active | AID 686978, 2013; note: potency is the fitted concentration of half-maximal effect; % is set by controls: 0 for no effect and ±100 for the full control effect; nearly all actives have a fitted effect of over 55% in size
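Readout: luminescence from CellTiter-Glo after 30 min in the dark at RT. Cells: DT40 Tdp1-/- with stable hTDP1, 400/well. Exposure: compounds alone, ≥48 hr, 37 °C.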
TDP1 inh – TDP1 (human) enzyme inhibition; Q9NUW8; recombinant TDP1, AlphaScreen DNA substrate cleavage; Potency, µM (doses to about 130 µM), for the others: at the highest dose activity change, negative = inhibition, actives largely listed as inhibitors; 0.28% of 350,000 active; note: potency is the fitted concentration of half-maximal effect; % is set by controls: 0 for no effect and ±100 for the full control effect; nearly all actives have a fitted effect of over 40% in size
Target sequence (Q9NUW8 whole entry, looked up): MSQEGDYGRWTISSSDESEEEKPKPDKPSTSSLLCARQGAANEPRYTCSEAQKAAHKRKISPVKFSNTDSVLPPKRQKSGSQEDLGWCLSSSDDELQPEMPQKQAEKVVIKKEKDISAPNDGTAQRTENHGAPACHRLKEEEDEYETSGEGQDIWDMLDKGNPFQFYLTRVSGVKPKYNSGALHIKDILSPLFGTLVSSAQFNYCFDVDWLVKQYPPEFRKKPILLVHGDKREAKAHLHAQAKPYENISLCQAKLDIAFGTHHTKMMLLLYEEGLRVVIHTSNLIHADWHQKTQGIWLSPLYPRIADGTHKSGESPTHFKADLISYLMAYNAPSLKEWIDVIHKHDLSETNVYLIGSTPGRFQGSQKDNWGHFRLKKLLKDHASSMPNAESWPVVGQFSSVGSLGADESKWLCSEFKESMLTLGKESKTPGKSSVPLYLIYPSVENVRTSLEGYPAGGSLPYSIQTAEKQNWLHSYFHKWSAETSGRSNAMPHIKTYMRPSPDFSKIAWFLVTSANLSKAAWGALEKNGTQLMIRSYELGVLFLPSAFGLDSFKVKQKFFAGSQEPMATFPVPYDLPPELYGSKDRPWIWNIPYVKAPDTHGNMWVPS
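Recombinant human Tdp1 (E. coli-expressed, 1 nM final) preincubated with compounds 15 min at room temperature, then 5'-biotin/3'-phosphotyrosine-FITC DNA substrate (15 nM final) added for 5 min. AlphaScreen beads (10 ug/ml final) added 10 min; cleavage lowers signal.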
TDP1 cell CPT – growth inhibition of DT40 Tdp1-/-;hTDP1 cells with camptothecin (screen for TDP1 inhibitors); chicken DT40 Tdp1-/-;hTDP1 cells + 20 nM CPT, ATP luminescence, 48 h; Potency, µM (top dose mostly 46.2 µM), for inactives: top-dose activity change, negative = growth inhibition, usual class: inhibitors; 12% of 420,000 active; AID 686979; note: potency is the fitted concentration of half-maximal effect; % is set by controls: 0 for no effect and ±100 for the full control effect; nearly all actives have a fitted effect of over 55% in size
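Chicken DT40 Tdp1-/- cells stably complemented with human TDP1 were seeded at 400 cells/well in medium containing 20 nM camptothecin, exposed to pin-transferred compounds, and grown at 37 °C for at least 48 hr. Viability was read as ATP luminescence.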
IL-1B inflam inh – inflammasome signaling inhibition, IL-1 beta readout; THP-1 LPS/ATP IL-1B secretion, AlphaLISA, 16 h; stronger effect = lower value; activity change, % at 57.5 µM; 4.7% of 360,000 active; in the data active = activity change below about -50%; inconclusive = mostly about -30% to -49%; note: % is set by controls: 0 for no effect and ±100 for the full control effect
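Secreted IL-1B measured by AlphaLISA bead assay after 16 h compound exposure of THP-1 cells; compounds (final up to 57.5 uM) added 1 h before LPS (250 ng/mL) and ATP (1.25 mM) stimulation; lower signal means less secretion.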
Numbers without * were called inactive; ? = inconclusive; . = not tested or not shown; [ ] = another dose, or the depositor's remark. Unless noted, calls come from the whole dose curve; as a rule, active = well fitted curve in the direction sought with a large enough effect; inconclusive = small, poorly fitted or top-dose-only effect, or another doubt; inactive = no such curve, though single readings can be large; an effect the other way counts as inactive or inconclusive.

SMILES	TGFb inhibitor	HepG2 tox	TDP1 cell noCPT	TDP1 inh	TDP1 cell CPT	IL-1B inflam inh
CCOC(=O)C(CC)Sc1ncnc2sc3c(c12)CCCC3 (centres undefined)	9%	-1%	?	.	?	.
COc1ccc(NC(=O)C2=CC(c3ccc4c(c3)OCO4)=NS(=O)(=O)N2C)cc1OC	-8%	-17%	?	6%	?	.
O=c1[nH]c(-c2ccc(Cl)cc2)cs1	7%	-9%	-24%	5%	?	-55*
O=C(NC1CC1)C1CCN(C2CCN(C(=O)c3c(F)cccc3Cl)CC2)CC1	17%	6%	11%	2%	-7%	-5
COCCNc1nc(-c2ccccc2C(F)(F)F)nc2ccccc12	.	.	-16%	.	-8%	.
COC(=O)CCN(C(=O)c1ccc(N2CCCCC2)c([N+](=O)[O-])c1)c1ccccn1	-13%	6%	?	-3%	4%	7
COc1ccc(C2Nc3ccccc3C(=O)N2c2ccc(F)cc2)cc1COc1ccc(NC(C)=O)cc1 (centres undefined)	18%	2%	25µM*	0%	?	.
Cc1ccc(-c2csc(NC(=O)Cc3ccc(F)cc3)n2)o1	?	4%	-11%	11%	-6%	-65*
COCCNc1ccnc(-c2ccccc2C)n1	.	.	1%	.	-9%	.
CCCNc1nc(Nc2ccc([N+](=O)[O-])cc2)nc(N2CCOCC2)n1	14%	8%	14µM*	.	13µM*	.
Cc1c(NC(=O)/C(C#N)=C/c2ccc(-c3ccc(Cl)cc3)o2)c(=O)n(-c2ccccc2)n1C	?	-38%	15µM*	3%	10µM*	-62*
CCc1nc(NCc2ccc3c(c2)OCO3)c2oc3ccccc3c2n1	0%	-47%	18µM*	5%	13µM*	12
CC(=O)OCCCN(C)CC/C=C1/c2ccccc2CSc2ccccc21	?	-41%	?	.	?	-70*
Cc1cccc(C)c1NC(=O)c1cccc2c1C(=O)N(C1CCCCC1)C2	?	-15%	16µM*	2%	7.3µM*	-62*
Cc1ccc2nc(COc3cccc(NC(=O)COc4ccccc4F)c3)cc(=O)n2c1	-18%	3%	-13%	0%	-20%	.
O=C(c1nn(Cc2ccccc2)c(=O)c2ccccc12)N1CCN(c2ccccn2)CC1	0%	-14%	?	6%	-2%	9
COc1ccc(-c2nnc(Nc3nc4c(OC)cccc4s3)o2)c(OC)c1	-19%	-13%	4.1µM*	11%	4.6µM*	-3
C[C@H]1CN(S(=O)(=O)C(C)(C)C)[C@H](CCO)/C1=C\c1ccccc1	14%	1%	-11%	.	-29%	31
O=C(NCCc1ccc(Cl)cc1)c1ccc2c(c1)N(Cc1ccccc1)CCS2	-2%	-17%	?	-4%	16µM*	.
Cc1cccc(/C=N/NC(=O)c2cccc([N+](=O)[O-])c2)n1	-10%	-4%	21µM*	10%	18µM*	-10
CC(Sc1n[nH]c(N)n1)C(=O)Nc1cccc2ccccc12 (centres undefined)	12%	-22%	-24%	1%	?	8
CC[n+]1cccc(Br)c1	-5%	-30%	-2%	.	8%	.
COc1cc(-c2cc(C)c3c(OC)ccc(OC)c3n2)cc2c1OCCN(C(=O)Cn1nc(C)cc1C)C2	.	.	-30%	.	1%[9.04 µM]	.
COc1cc(C2C3=C(COC3=O)Oc3cc4c(cc32)OCO4)cc(OC)c1OC(C)=O (centres undefined)	?	-2%	0.65µM*	.	0.65µM*	19
Nc1nc(N)c(N=Nc2ccccc2)c(=O)[nH]1	-1%	2%	5.8µM*	.	21µM*	?
SMILES	TGFb inhibitor	HepG2 tox	TDP1 cell noCPT	TDP1 inh	TDP1 cell CPT	IL-1B inflam inh
CC(Oc1ccccc1)C(=O)Nc1nnc(S(=O)(=O)Nc2ccccc2)s1 (centres undefined)	12%	-8%	-10%	.	-23%	-7
C/C(=N\NC(=O)CNC(=O)C(c1ccccc1)c1ccccc1)c1ccc(C(C)(C)C)cc1	0%	10%	16µM*	0%	16µM*	7
COc1ccc(/C=C/C(=O)Nc2ccccc2C)cc1S(=O)(=O)N1CCOCC1	?	-22%	-26%	1%	?	-24
O=C(COc1ccccc1)Nc1ccc(C(=O)OCc2cc(=O)n3nc(C4CC4)sc3n2)cc1	-2%	9%	1%	-1%	-20%	.
COc1cc(C)c(S(=O)(=O)Nc2cccc(-c3ccc(N4CCCC4)nn3)c2)cc1C	-30%	-21%	-36%	3%	?	.
CNc1cc[n+](C)c2ccccc12	1%	-3%	-20%	.	-2%	.
Cc1oc2ncn(CC(C)C)c(=O)c2c1C(=O)NCCCN1CCCCC1	17%	2%	-1%	-2%	-1%	.
C=CC[C@@H](CC(=O)NCCO)C(=O)N[C@@H](COC(=O)[C@@H](CC=C)CC(=O)OC(C)(C)C)Cc1ccccc1	-11%	-26%	-27%	1%	?	-6
Cc1c(Cl)cccc1NC(=O)CSc1nc(=O)n(Cc2ccco2)c2c1CCC2	?	-13%	?	5%	21µM*	.
CCN(CC)S(=O)(=O)c1ccc(-c2nnc(SCC(=O)N3c4ccccc4CC3C)o2)cc1 (centres undefined)	0%	-2%	21µM*	6%	21µM*	6
c1cncc(OC2CCN(Cc3ccc4c(c3)CN(Cc3ccc5c(c3)OCCO5)CCO4)CC2)c1	.	.	16µM*	.	?	.
CCc1nn(CC(=O)N2CCN(c3cccc(Cl)c3)CC2)c(=O)c2cc3sccc3n12	-3%	0%	-6%	-3%	-4%	.
CC(C)NC(=O)CSc1nnc2sc3ccccc3n12	18%	-14%	-15%	1%	-4%	14
COc1ccc(N2C(=O)c3ccccc3NC2c2ccc(OC)c(COc3ccccc3F)c2)cc1 (centres undefined)	-1%	-28%	?	-5%	-17%	.
CC1(C)CCC(=O)N2CC[C@H]3C[C@H](OC(=O)Nc4ccc5c(c4)OCO5)C[C@@H]1[C@H]32	-3%	4%	?	.	?	-15
O=c1c2sc(-c3ccccc3)cc2nc2n1CCCCC2	0%	-29%	12µM*	-1%	-21%	.
Cc1nn(-c2ccccc2)nc1C(=O)Nc1ccc2c(c1)OCCO2	19%	-13%	-9%	1%	-25%	?
